Measurements published in PubChem BioAssay (NCATS).
Inconclusive results are not listed. The source made the active and inactive calls. Unless noted, calls come from the whole dose curve; as a rule, active = well fitted curve in the direction sought with a large enough effect; inconclusive = small, poorly fitted or top-dose-only effect, or another doubt; inactive = no such curve, though single readings can be large; an effect the other way counts as inactive or inconclusive.

Columns and labels:
[1] = target: ATP-dependent 6-phosphofructokinase (Trypanosoma brucei brucei) (UniProt O15648); test: qHTS Assay to Find Inhibitors of T. brucei phosphofructokinase: hit validation (AID 492961);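 note: luminescence reports ADP formed as PFK phosphorylates fructose-6-phosphate with ATP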
How it was run: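 Reaction: 0.1 M triethanolamine pH 8.0, 5 mM MgCl2, F6P 0.5 mM, ATP 0.1 mM, PFK 1.25 nM, 45 min RT. Read-out: ADP-Glo luminescence. Analysis: concentration-response fits, classed by r2 and efficacy.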

[2] = target: Ubiquitin carboxyl-terminal hydrolase 1 (Homo sapiens) (UniProt O94782); test: Inhibitors of USP1/UAF1: Pilot qHTS (AID 504865);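 note: rhodamine fluorescence freed from ubiquitin-rhodamine substrate followed over time; top concentration of the series differs between compounds; nearly all actives have a fitted effect of over 35% in size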
How it was run: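 Enzyme-free wells gave the negative control, while test wells held 1nM USP1/UAF1 preincubated with compound for 15 min at room temperature. Ub-Rho at 150nM final started the reaction, and fluorescence at 480/540 nm was recorded kinetically.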

[3] = target: Luciferin 4-monooxygenase (Photinus pyralis) (UniProt P08659); test: Biochemical firefly luciferase enzyme assay for NPC (AID 624030);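 note: purified P. pyralis luciferase at 10 nM with luciferin and ATP substrate; nearly all actives have a fitted effect of over 70% in size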
How it was run: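 Counter-screen for direct inhibition of the luciferase enzyme by approved-drug library compounds, run at 10 nM enzyme in 50 mM Tris acetate (final). Luminescence was read within 5 min of enzyme-buffer addition and normalized to PTC124 versus DMSO (0%).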

[4] = S16 Schwann cell viability assay (CellTiter-Glo assay) (AID 624031);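 note: cellular ATP luminescence as a viability measure; nearly all actives have a fitted effect of over 70% in size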
How it was run: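 This viability control uses native rat S16 Schwann cells grown in DMEM plus 10% FBS. After a 24 h compound treatment at 37 °C, CellTiter-Glo luminescence reports ATP content, scaled against DMSO-treated and cell-free wells.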

[5] = S16 Schwann cell PMP22 intronic element beta-lactamase assay (AID 624044; calls by dose curve; note: nearly all actives have a fitted effect of over 15% in size)
How it was run: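 Rat S16 Schwann cells with beta-Lac driven by a PMP22 intronic element, compound-treated 24 h at 37 °C. LiveBLAzer FRET B/G read: 460 nm normalized to potassium clavulanate vs DMSO; 535 nm FRET as viability; concentration-effect curves classified.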

AS120 = test: qHTS profiling for inhibitors of Plasmodium falciparum proliferation (AID 504749); note: nearly all actives have a fitted effect of over 60% in size; note: potency is the fitted concentration of half-maximal effect; details: P. falciparum in erythrocytes, SYBR Green DNA, 72 h; series mostly up to 28.7 µM
How it was run: (§1)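 P. falciparum-infected erythrocytes (0.3% parasitemia, 2.5% hematocrit final) were exposed to compounds for 72 h at 37 C in 5% CO2, then lysed with SYBR Green buffer overnight at room temperature; parasite DNA fluorescence was normalized to artemisinin and DMSO controls.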

CP191 = test: as above; details: P. falciparum in erythrocytes, SYBR Green DNA, 72 h; series mostly up to 28.7 µM
How it was run: as §1

CP203 = test: as above; details: P. falciparum in erythrocytes, SYBR Green DNA, 72 h; series mostly up to 28.7 µM
How it was run: as §1

CP237 = test: as above; details: P. falciparum in erythrocytes, SYBR Green DNA, 72 h; series mostly up to 28.7 µM
How it was run: as §1

CP250 = test: as above; details: P. falciparum in erythrocytes, SYBR Green DNA, 72 h; series mostly up to 28.7 µM
How it was run: as §1

CP252 = test: as above; details: P. falciparum in erythrocytes, SYBR Green DNA, 72 h; series mostly up to 28.7 µM
How it was run: as §1

DFO2036 = test: as above; details: P. falciparum in erythrocytes, SYBR Green DNA, 72 h; series mostly up to 28.7 µM
How it was run: as §1

FAB9 = test: as above; details: P. falciparum in erythrocytes, SYBR Green DNA, 72 h; series mostly up to 28.7 µM
How it was run: as §1

HB3 = test: as above; details: P. falciparum in erythrocytes, SYBR Green DNA, 72 h; series mostly up to 28.7 µM
How it was run: as §1

PC49 = test: as above; details: P. falciparum in erythrocytes, SYBR Green DNA, 72 h; series mostly up to 28.7 µM
How it was run: as §1

W2 = test: as above; details: P. falciparum in erythrocytes, SYBR Green DNA, 72 h; series mostly up to 28.7 µM
How it was run: as §1

[6] = target: Alpha-galactosidase (Coffea arabica) (UniProt Q42656); test: Counterscreen for Glucocerebrosidase Inhibitors: qHTS Assay for Coffee Bean alpha-Galactosidase at pH 4.5 (AID 957)
How it was run: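 Green coffee bean enzyme (2 nM final) was incubated with compounds (0.7 nM to 77 uM) and 4-methylumbelliferyl alpha-D-galactopyranoside (80 uM final) in 50 mM citric acid, 0.005% Tween-20, pH 4.5, 20 min at room temperature; AC50 from Hill fits.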

[7] = target: Alpha-galactosidase A (Homo sapiens) (UniProt P06280); test: Counterscreen for Glucocerebrosidase Inhibitors: qHTS Assay for Human alpha-Galactosidase at pH 4.5 (AID 992)
How it was run: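 Quantitative HTS: compounds tested from 0.7 nM up to 77 uM against 2 nM enzyme with 80 uM 4-MU alpha-D-galactopyranoside. The 20 min room-temperature reaction is stopped with 1M NaOH/1M glycine, pH 10.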

[8] = target: alpha-glucosidase (Oryza sativa, rice) (UniProt Q653V4); test: Counterscreen for Glucocerebrosidase Inhibitors: qHTS Assay for Rice alpha-Glucosidase at pH 5.0 (AID 997)
How it was run: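 Rice alpha-glucosidase (4 nM final) with 400 uM 4-methylumbelliferyl-alpha-D-glucopyranoside in citrate buffer pH 5.0, 20 min at room temperature, stopped at pH 10; fluorescence 365/440 nm, compounds 0.7 nM–77 uM, AC50 from Hill fits.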

[9] = target: Alpha-galactosidase (Coffea arabica) (UniProt Q42656); test: Counterscreen for Glucocerebrosidase Inhibitors: qHTS Assay for Coffee Bean alpha-Galactosidase at pH 5.9 (AID 998)
How it was run: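 Green coffee bean enzyme (2 nM final) was incubated with compounds (0.7 nM–77 uM) and 4-methylumbelliferyl alpha-D-galactopyranoside (80 uM) in citrate buffer pH 5.9, 20 min at room temperature. High-pH stop; fluorescence 365/440 nm; AC50 from Hill fits.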

Measured: Potency

Sequence of Ubiquitin carboxyl-terminal hydrolase 1 (Homo sapiens) (O94782 whole entry, looked up): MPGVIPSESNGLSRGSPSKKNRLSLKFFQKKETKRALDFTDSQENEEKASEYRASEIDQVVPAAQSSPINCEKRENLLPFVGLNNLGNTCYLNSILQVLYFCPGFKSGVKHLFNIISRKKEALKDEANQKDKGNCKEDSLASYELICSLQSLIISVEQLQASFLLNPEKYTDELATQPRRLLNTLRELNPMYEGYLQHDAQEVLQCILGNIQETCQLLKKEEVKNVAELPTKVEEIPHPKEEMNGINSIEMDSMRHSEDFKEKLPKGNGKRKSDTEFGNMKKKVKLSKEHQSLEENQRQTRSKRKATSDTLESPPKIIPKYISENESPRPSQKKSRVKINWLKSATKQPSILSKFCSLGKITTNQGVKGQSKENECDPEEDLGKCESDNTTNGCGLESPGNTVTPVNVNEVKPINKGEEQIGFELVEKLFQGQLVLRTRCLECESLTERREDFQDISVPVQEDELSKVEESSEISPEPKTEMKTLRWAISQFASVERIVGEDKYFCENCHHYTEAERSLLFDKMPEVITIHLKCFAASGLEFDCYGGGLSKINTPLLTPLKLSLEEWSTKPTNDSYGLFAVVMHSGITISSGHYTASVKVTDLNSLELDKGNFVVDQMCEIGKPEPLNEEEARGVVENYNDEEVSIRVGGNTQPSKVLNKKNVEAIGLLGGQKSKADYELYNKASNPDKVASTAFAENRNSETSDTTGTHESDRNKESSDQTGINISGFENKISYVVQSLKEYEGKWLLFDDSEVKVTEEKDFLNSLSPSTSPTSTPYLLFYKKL
Sequence of ATP-dependent 6-phosphofructokinase (Trypanosoma brucei brucei) (O15648 whole entry, looked up): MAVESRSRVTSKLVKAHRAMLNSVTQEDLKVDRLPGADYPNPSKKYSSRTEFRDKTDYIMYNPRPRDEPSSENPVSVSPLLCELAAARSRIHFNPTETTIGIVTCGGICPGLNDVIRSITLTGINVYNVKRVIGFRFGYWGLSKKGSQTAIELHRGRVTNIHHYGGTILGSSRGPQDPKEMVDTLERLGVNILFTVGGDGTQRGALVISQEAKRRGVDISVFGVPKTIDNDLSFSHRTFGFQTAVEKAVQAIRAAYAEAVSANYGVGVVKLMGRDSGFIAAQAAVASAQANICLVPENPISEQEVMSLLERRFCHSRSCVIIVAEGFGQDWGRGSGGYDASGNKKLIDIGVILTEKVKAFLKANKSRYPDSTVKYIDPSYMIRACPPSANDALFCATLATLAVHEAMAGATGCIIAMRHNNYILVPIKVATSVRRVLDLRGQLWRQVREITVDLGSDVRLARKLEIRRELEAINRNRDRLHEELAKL
Sequence of Alpha-galactosidase A (Homo sapiens) (P06280 whole entry, looked up): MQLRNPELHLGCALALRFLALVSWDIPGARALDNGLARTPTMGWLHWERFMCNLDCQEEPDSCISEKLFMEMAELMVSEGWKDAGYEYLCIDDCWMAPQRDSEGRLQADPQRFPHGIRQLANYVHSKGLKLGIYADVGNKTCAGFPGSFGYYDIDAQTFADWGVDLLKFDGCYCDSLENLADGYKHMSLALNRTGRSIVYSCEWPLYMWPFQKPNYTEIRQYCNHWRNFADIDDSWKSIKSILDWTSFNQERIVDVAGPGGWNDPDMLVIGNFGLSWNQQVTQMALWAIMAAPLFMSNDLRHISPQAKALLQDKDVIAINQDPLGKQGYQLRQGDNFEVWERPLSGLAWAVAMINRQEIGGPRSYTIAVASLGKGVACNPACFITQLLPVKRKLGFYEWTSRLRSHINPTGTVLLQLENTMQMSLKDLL
Sequence of Luciferin 4-monooxygenase (Photinus pyralis) (P08659 whole entry, looked up): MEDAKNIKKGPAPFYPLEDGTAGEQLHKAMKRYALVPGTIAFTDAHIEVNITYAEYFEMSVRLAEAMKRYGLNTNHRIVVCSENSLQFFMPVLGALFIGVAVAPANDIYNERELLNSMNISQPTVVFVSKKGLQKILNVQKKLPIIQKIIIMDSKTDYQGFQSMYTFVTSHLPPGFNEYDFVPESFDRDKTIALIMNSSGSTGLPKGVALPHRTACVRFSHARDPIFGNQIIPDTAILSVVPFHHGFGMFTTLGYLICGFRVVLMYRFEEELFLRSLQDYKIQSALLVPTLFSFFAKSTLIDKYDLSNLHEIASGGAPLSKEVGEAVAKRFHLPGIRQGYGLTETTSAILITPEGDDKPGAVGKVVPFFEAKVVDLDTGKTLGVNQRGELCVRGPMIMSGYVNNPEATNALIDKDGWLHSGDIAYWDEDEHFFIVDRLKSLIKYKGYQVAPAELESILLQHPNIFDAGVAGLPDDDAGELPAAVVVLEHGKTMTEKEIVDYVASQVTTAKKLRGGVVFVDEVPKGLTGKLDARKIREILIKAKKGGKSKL
Sequence of Alpha-galactosidase (Coffea arabica) (Q42656 whole entry, looked up): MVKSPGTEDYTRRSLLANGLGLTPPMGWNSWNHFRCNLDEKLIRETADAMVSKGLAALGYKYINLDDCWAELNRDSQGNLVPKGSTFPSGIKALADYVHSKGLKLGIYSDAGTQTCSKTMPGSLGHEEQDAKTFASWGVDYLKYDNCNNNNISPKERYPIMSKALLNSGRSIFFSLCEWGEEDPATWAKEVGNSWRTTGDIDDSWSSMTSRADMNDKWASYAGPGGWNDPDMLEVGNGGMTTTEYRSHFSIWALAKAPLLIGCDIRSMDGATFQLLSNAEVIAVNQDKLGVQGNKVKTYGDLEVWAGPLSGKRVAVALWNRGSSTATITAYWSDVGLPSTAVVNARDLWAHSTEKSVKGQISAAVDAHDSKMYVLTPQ

C[N+]1(C)C2CC[C@H]1CC(OC(=O)[C@@H](CO)c1ccccc1)C2 (stereo not given in full)
not listed: [6] | [7] | [8] | [9]
inactive: all other assays above

Cc1ccc(O)cc1 (tested in a mixture with another compound)
inactive: [3]

C[C@@H]1O[C@@H](O[C@H]2C[C@@H](O)[C@@]3(CO)[C@H]4[C@H](O)C[C@]5(C)[C@@H](C6=CC(=O)OC6)CC[C@]5(O)[C@H]4CC[C@@]3(O)C2)[C@@H](O)[C@H](O)[C@H]1O
not listed: W2 | [6] | [7] | [8] | [9]
inactive: all other assays above

C=C[C@@H]1CN2CC[C@H]1C[C@H]2[C@H](O)c1ccnc2ccccc12
inactive: [1] | [2] | [3] | [4] | [5]
active: AS120 891 nM | CP191 501 nM | CP203 675 nM | CP237 1120 nM | CP250 1580 nM | CP252 1120 nM | DFO2036 355 nM | FAB9 112 nM | HB3 224 nM | PC49 891 nM | W2 338 nM

O=C(O)[C@H]1CCN1
inactive: [6] | [7] | [8] | [9]

COc1ccc2c(c1O)-c1cccc3c1[C@H](C2)N(C)CC3
inactive: [6] | [7] | [8] | [9]

O=c1[nH]cnc2[nH]cc(CN3CCCCC3)c12
inactive: [3]

O=C1C[C@@H]2OCC=C3CN4CC[C@]56c7ccccc7N1[C@@H]5[C@@H]2[C@H]3C[C@H]46 (tested in a mixture with another compound)
active: CP237 8910 nM | W2 6750 nM
inactive: [1] | [2] | [4] | [5] | CP191 | CP250 | CP252 | FAB9 | HB3 | PC49

C[C@@H]1O[C@H]1P(=O)(O)O
inactive: [6] | [7] | [8] | [9]

COc1ccc2c3c1O[C@@H]1C(=O)CC[C@@]4(O)[C@@H](C2)N(CC2CC2)CC[C@]314
inactive: [6] | [7] | [8] | [9]

C#CCN[C@@H](C)Cc1ccccc1
inactive: [6] | [7] | [8] | [9]

C[C@@H](Cc1ccc(O)cc1)NC[C@@H](O)c1cc(O)cc(O)c1
inactive: all assays above

COc1ccc2c(c1)[C@]13CCCC[C@@H]1[C@H](C2)NCC3
inactive: [6] | [7] | [8] | [9]
